HT1080 IDH1KD tx = HT-1080 IDH1 knockdown cell toxicity (counter line); HT-1080 IDH1 knockdown viability, ATP luminescence, 48 h; Potency, µM (doses to about 46.1 µM), inactives show at the top dose activity, negative = toxicity, most hits filed as cytotoxic; 2% of 360,000 active; AID 686971;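 further: potency means the concentration at half of the fitted maximal effect; 0% = DMSO wells and -100% = cell-free medium wells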
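Assay cells: HT-1080 with IDH1 knockdown, 750 per well, RPMI/5% FBS. Exposure: 48 h at 37 °C following 2 h pre-incubation. Read: CellTiter-Glo luminescence; fitted concentration-response, curve class assigned.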
HT1080NT lethal = kills 2HG-producing HT-1080-NT fibrosarcoma cells; 1.6% of 360,000 active; Potency, µM (titrated, usually from 46.1 µM), for inactives: at the highest dose activity, negative = less viability, most hits filed as cytotoxic; AID 686970; HT-1080-NT fibrosarcoma viability, CellTiter-Glo ATP luminescence, 48 h;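 further: NT is the 2HG producing partner of a matched IDH1 knockdown line; potency means the concentration at half of the fitted maximal effect; 0% = DMSO-treated cells and -100% = media-only wells without cells; nearly all actives have a fitted effect of over 55% in size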
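A 48-hour cytotoxicity screen used HT-1080-NT cells plated 2 hours before compound delivery. ATP-based CellTiter-Glo luminescence measured viability, normalized to DMSO and no-cell controls.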
TDP1 cell noCPT = qHTS for Inhibitors of human tyrosyl-DNA phosphodiesterase 1 (TDP1): qHTS in cells in absence of CPT; 15% of 420,000 active; DT40 Tdp1-/- hTDP1 cells, no CPT, ATP luminescence, 48 h; Potency, µM (top dose mostly 46.2 µM), inactives show top-dose activity change, negative = growth inhibition, hits mostly inhibitors; further: potency means the concentration at half of the fitted maximal effect; nearly all actives have a fitted effect of over 55% in size
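Compound effects on proliferation are scored in DT40 Tdp1-/-;hTDP1 cells in the absence of CPT. ATP levels (CellTiter-Glo luminescence) are recorded after a ≥48 hr, 37 °C incubation.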
IL-1B inflam inh = inhibitors of inflammasome signaling (IL-1 beta secretion); THP-1 LPS/ATP IL-1B secretion, AlphaLISA, 16 h; active compounds read low; activity change, % at 57.5 µM; 4.7% of 360,000 active; in the data active means activity change below about -50%; inconclusive means mostly about -30% to -49%
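THP-1 cells pretreated 1 hr with compounds (up to 57.5 uM final), then stimulated with LPS (250 ng/mL final) plus ATP (1.25 mM final); secreted IL-1B measured by AlphaLISA after 16 hr, decreased signal indicating inhibition.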
DT40 TDP1 CPT = growth inhibition of DT40 Tdp1-/-;hTDP1 cells with camptothecin (screen for TDP1 inhibitors); Potency, µM (highest dose often 46.2 µM), without a hit: top-dose activity change, negative = growth inhibition, hits mostly inhibitors; AID 686979; 12% of 420,000 active; chicken DT40 Tdp1-/-;hTDP1 cells + 20 nM CPT, ATP luminescence, 48 h; further: potency means the concentration at half of the fitted maximal effect; nearly all actives have a fitted effect of over 55% in size
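Chicken DT40 Tdp1-/- cells stably complemented with human TDP1 were seeded at 400 cells/well in medium containing 20 nM camptothecin, exposed to pin-transferred compounds, and grown at 37 °C for at least 48 hr. Viability was read as ATP luminescence.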
ELG1 repair inh = ELG1-dependent DNA repair inhibition; HEK293T ELG1-luciferase reporter, luminescence, 16 h; DNA damage induced by 5-fluorouridine; Potency, µM (highest dose often 46.1 µM), for the others: top-dose activity change, negative = inhibition, usual class: inhibitors; 2.3% of 330,000 active; AID 504467; further: potency means the concentration at half of the fitted maximal effect; nearly all actives have a fitted effect of over 55% in size
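In this reporter screen, reduction of luminescence relative to DMSO vehicle indicated activity. Compounds and 5-fluorouridine were added together to 2,000 cells per well, incubated for 16 hr at 37 °C, then developed with ONE-Glo.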
The depositor's hits bear a star; ? = inconclusive; . = no result given; [ ] = another dose, or the depositor's remark. Only some compounds are listed: those with a hit (about 19% of all), similar ones and a draw of the others. Unless noted, the call rests on the fitted dose curve; in most records, active means well fitted curve in the direction sought with a large enough effect; inconclusive means small, poorly fitted or top-dose-only effect, or another doubt; inactive means no such curve, though single readings can be large; an effect the other way counts as inactive or inconclusive. Unless noted, on the % scale 0 is the no-effect control and ±100 the full control effect.

SMILES | HT1080 IDH1KD tx | HT1080NT lethal | TDP1 cell noCPT | IL-1B inflam inh | DT40 TDP1 CPT | ELG1 repair inh
CC(C(=O)NCc1cccc(Br)c1)n1ncn2cccc2c1=O (stereo unspecified) | . | . | 2% | . | -13% | .
COc1cccc(CNC(=O)c2ccc(Cn3c(SCc4ccccc4)nc4cccnc43)cc2)c1 | . | . | ? | . | 8.2µM* | .
Cc1cc(NC(=O)c2ccc(-c3ccc(Br)cc3)o2)cc(-c2nc3ncccc3o2)c1O | . | . | -15% | . | -23% | .
CN(C)CCCN(C(=O)c1ccc(C(=O)c2ccccc2)cc1)c1nc2cc3c(cc2s1)OCO3 | ? | ? | 23µM* | -68* | 16µM* | -1%
COc1cc(NC(=O)CSc2nnc3c4ccccc4n(C)c3n2)cc(OC)c1OC | -12% | 2% | ? | . | 8% | .
N#C/C(=C\c1ccc(-c2ccc(S(=O)(=O)N3CCOCC3)cc2)o1)C(=O)NC1CC1 | -2% | -10% | 21µM* | -2 | 12µM* | ?
CSc1nc(C)c2cc(C)oc2n1 | 16% | 10% | -17% | 0 | 0% | 8%
CN(C)S(=O)(=O)c1cccc(C(=O)NCC(=O)NC2CCN(Cc3ccccc3)CC2)c1 | 13% | 17% | ? | 19 | -17% | 5%
CCN1C(=O)S/C(=C/c2ccc(Oc3ccc([N+](=O)[O-])cn3)c(OC)c2)C1=O | 3% | ? | 13µM* | 13 | ? | -29%
CCOC(=O)C1(Cc2cccc(OC)c2)CCN(Cc2ccc(C)s2)CC1 | ? | -25% | 18µM* | -118* | 21µM* | ?
Cc1cccc(NC(=O)Cn2c(=O)n(Cc3ccc4c(c3)OCO4)c(=O)c3oc4ccccc4c32)c1C | . | . | 7.3µM* | . | 7.3µM* | .
COC(=O)C1CCN(C(=O)Cc2c(OC)ccc3cc(Br)ccc23)CC1 | 3% | 0% | ? | 33 | 18µM* | ?
COCCCN(Cc1cc(OC)c(OC)c(OC)c1)C(=S)Nc1cccc(Cl)c1 | -5% | -3% | 9.2µM* | -25 | ? | .
CC(=O)Nc1ccc(C(=O)N2CCCCC2c2cc(C(=O)Nc3ccccc3Cl)no2)cc1 (stereo unspecified) | -4% | -14% | -1% | 0 | -18% | .
O=C(Nc1ccc(N2CCN(C(=O)c3ccco3)CC2)cc1)c1ccccc1Br | 0% | 1% | ? | -62* | ? | -16%
COC(=O)CN1C(=O)CSc2ccc(S(=O)(=O)Nc3ccc(C(C)=O)cc3)cc21 | . | . | -2% | . | -15% | .
CCCN1C2=NCCN2c2cc(C)c(C)cc21 | -4% | -3% | 23µM* | 0 | -27% | -6%
CC(=O)N1c2ccc(S(=O)(=O)NCCc3ccc(Cl)cc3)cc2CC1C (stereo unspecified) | -8% | -23% | ? | 8 | ? | -3%
Cc1cccnc1NC(=O)Nc1cccc(F)c1 | 7% | 17% | -19% | 0 | -8% | .
N#CCCN(C(=O)CSc1ncccn1)c1ccc2c(c1)OCCO2 | 2% | 18% | 5% | -15 | -15% | 1%
COc1ccc(O)c(CN2CCC3(CC2)c2ccccc2[C@@H](NC(=O)c2cccc(F)c2)[C@@H]3OC)c1 | . | . | 16µM* | . | -6%[9.04 µM] | .
C/C(=N\N1CCN(C2c3ccccc3-c3ccccc32)CC1)c1ccncc1 | -5%[9.24 µM] | 4% | 16µM* | -3 | 16µM* | 9%
CCN(CC)CCNC(=O)CSc1nc2nc(C)c(Cc3ccccc3)c(C)n2n1 | . | . | -8% | . | -17% | .
Cc1ccc(C(=O)C[n+]2ccc(-c3nnc4n3CCC4)cc2)cc1 | 1% | 0% | -12% | 29 | 1% | ?
CC(C)Oc1cccc(C2CC(=O)Nc3cc4c(cc32)OCO4)c1 (stereo unspecified) | . | . | 2.6µM* | . | 2.6µM* | .
SMILES | HT1080 IDH1KD tx | HT1080NT lethal | TDP1 cell noCPT | IL-1B inflam inh | DT40 TDP1 CPT | ELG1 repair inh
C=C(C)Cn1c(SCC(=O)Nc2cccc(Cl)c2)nc2sc3c(c2c1=O)CCCC3 | . | . | 15µM* | . | ? | .
CCOc1ccccc1NC(=O)CN1C(=O)C2(SCC(=O)N2c2cccc(F)c2)c2ccccc21 (stereo unspecified) | . | . | -17% | . | ? | .
N#C/C(C(=O)Nc1ccc(Cl)cc1)=C(/S)Nc1ccccc1 | ? | ? | 12µM* | ? | 15µM* | -12%
Cc1ccc(S(=O)(=O)Nc2nc(-c3ccccc3)cs2)cc1 | 1% | 0% | -6% | 17 | 2% | -5%
CN1CC(COCc2ccccc2)Oc2ccccc2S1(=O)=O (stereo unspecified) | 2% | -2% | -23% | 20 | ? | 7%
N#CC1=C(N)Oc2ccc3ccc(O)cc3c2C1c1ccsc1 (stereo unspecified) | ? | ? | ? | 38 | -20% | -3%
COC(=O)CSc1nc(COc2ccccc2)nc2ccccc12 | 8% | 7% | -10% | 6 | 13% | 9%
N#C/C(=C\c1ccc(N2CCOCC2)o1)C(=O)NC1CCCCC1 | -1% | 8% | ? | -10 | -20% | 6%
CCN(CC)C(=O)c1ccc(S(=O)(=O)Cc2ccc(C)cc2)c([N+](=O)[O-])c1 | -12% | -18% | ? | -68* | ? | -5%
CCC1CN(C(=O)C2CCN(S(=O)(=O)c3c(C)noc3/C=C/c3ccc(C)cc3)CC2)c2cc(C)ccc2O1 (stereo unspecified) | . | . | 1% | . | -28% | .
CCNC(=S)Nc1ccc(N(c2ccccc2)C(C)C)cc1 | ? | ? | 21µM* | -20 | 26µM* | 20%

Screening results (PubChem)
